Results filed as inconclusive are left out. A call without a number means that no potency is given here. The source holds several records for some structures; these can differ, active in one and inactive in another. The source made the active and inactive calls. Unless noted, the call rests on the fitted dose curve; in most records, active means well fitted curve in the direction sought with a large enough effect in the repeat runs; inconclusive means weak or mixed curves; inactive means no such curve, though single readings can be large; an effect the other way counts as inactive or inconclusive.
What was measured:
[1] = qHTS assay for small molecules that induce genotoxicity in human embryonic kidney cells expressing luciferase-tagged ATAD5 (AID 651632); further: nearly all actives have a fitted effect of over 15% in size
Method in brief: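 Concentration-response screen for ATAD5 upregulation in HEK293T luciferase reporter cells; 16 hr treatment at 37C, then luminescence after 30 min with Amplite at room temperature.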

[2] = qHTS assay for small molecule agonists of the p53 signaling pathway - cell viability (AID 651633; calls by dose curve; further: nearly all actives have a fitted effect of over 30% in size; further: potency means the concentration at half of the fitted maximal effect)
Method in brief: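 Viability counter-read: CellTiter-Glo luminescence (30 min, room temperature) in the same p53RE-bla plates. These plates had been exposed to compounds for 16 h at 37 C.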

[3] = qHTS assay for small molecules that induce genotoxicity in human embryonic kidney cells expressing luciferase-tagged ATAD5 - cell viability (AID 651634; calls by dose curve; further: nearly all actives have a fitted effect of over 25% in size)
Method in brief: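 15.5 hr compound or vehicle exposure of HEK293T cells expressing luciferase-tagged ATAD5 at 37C; live-cell protease activity is read by fluorescence after 30 min of CellTiter-Fluor.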

[4] = qHTS assay for small molecule disruptors of the mitochondrial membrane potential - cell viability (AID 720634; calls by dose curve; further: nearly all actives have a fitted effect of over 20% in size; further: potency means the concentration at half of the fitted maximal effect)
Method in brief: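 In this qHTS format, HepG2 cells plated overnight were pinned with compound, incubated 1 hr, and assayed for ATP luminescence with CellTiter-Glo after m-MPI dye addition.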

[5] = qHTS assay for small molecule disruptors of the mitochondrial membrane potential (AID 720635); further: potency means the concentration at half of the fitted maximal effect
Method in brief: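 Mitochondrial membrane potential tracked with Mito-MPS dye, red aggregates (ex 540/em 590 nm) against green monomers (ex 490/em 535 nm). Compound treatment 1 hr at 37C, dye 30 min in HepG2.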

[6] = qHTS assay to test for compound auto fluorescence at 535 nm (green) in HepG2 cells (AID 720675)
[7] = qHTS assay to test for compound auto fluorescence at 460 nm (blue) in HEK293 cells (AID 720678)
Method in brief: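 HEK293 cells (2,000 per well, medium with 10% dialyzed FBS) attached for 4-5 hr at 37C, then received compound and stood overnight at 37C, 5% CO2. Blue fluorescence was read at Ex/Em 405/460 nm and expressed relative to triamterene.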

[8] = qHTS assay to test for compound auto fluorescence at 590 nm (red) in HEK293 cells (AID 720679)
Method in brief: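 HEK293 cells (2,000/well, medium with 10% dialyzed FBS) attached for 4-5 hr at 37C, received 23 nL compound and were incubated overnight at 37C, 5% CO2. Red fluorescence was then read at 540/590nm Ex/Em, referenced to Rose Bengal sodium.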

[9] = qHTS assay to test for compound auto fluorescence at 460 nm (blue) in HEK293 cell free culture (AID 720681)
Method in brief: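 Blue fluorescence (Ex 405/Em 460 nm, triamterene-equivalent) was read immediately after pin transfer of compound or DMSO into medium (DMEM, 10% FBS) without cells.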

[10] = qHTS assay to test for compound auto fluorescence at 535 nm (green) in HEK293 cell free culture (AID 720682)
Method in brief: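 No cells present: wells hold DMEM supplemented with 10% FBS, into which compound or vehicle is pinned. Green emission is then recorded (485 nm excitation, 535 nm emission) and scaled to fluorescein.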

[11] = qHTS assay to test for compound auto fluorescence at 590 nm (red) in HEK293 cell free culture (AID 720683)
Method in brief: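 Red-channel autofluorescence of compounds in culture medium (DMEM, 10% FBS), no cells, measured at 540/590 nm. Rose Bengal sodium is the reference fluorophore for equivalence.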

[12] = qHTS assay to test for compound auto fluorescence at 590 nm (red) in HepG2 cell free culture (AID 720684)
Method in brief: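 No cells present: MEM + 10% FBS only. Compound pinned in, red label read (540/590 nm). Activity = fluorescence equivalent to Rose Bengal sodium.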

[13] = qHTS assay to test for compound auto fluorescence at 460 nm (blue) in HepG2 cell free culture (AID 720685)
Method in brief: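 Cell-free plates of MEM plus 10% FBS received 23 nL compound or DMSO vehicle; blue-channel (405/460 nm) intensity scored against triamterene as reference fluorophore.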

[14] = qHTS assay to test for compound auto fluorescence at 535 nm (green) in HepG2 cell free culture (AID 720686)
[15] = qHTS assay to test for compound auto fluorescence at 460 nm (blue) in HepG2 cells (AID 720687)
Method in brief: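 Blue-channel autofluorescence (Ex/Em 405/460 nm, triamterene-equivalent) was measured after 1 hr compound exposure at 37 C, 5% CO2. Cells were HepG2, plated overnight at 37 C in MEM plus 10% FBS.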

[16] = biological target: Glucocorticoid receptor (Homo sapiens) (UniProt P04150); test: qHTS assay to identify small molecule agonists of the glucocorticoid receptor (GR) signaling pathway (AID 720691; active means well fitted activation curve with a large enough effect in the signal ratio in the repeat runs, not every such curve was filed as active; the % refers to the signal ratio)
Method in brief: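 Measures GR pathway activation through a GRE-beta-lactamase reporter stably integrated in HeLa cells, with 18 h compound treatment at 37 C and fluorescence detection using a FRET substrate.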

[17] = biological target: Glucocorticoid receptor (Homo sapiens) (UniProt P04150); test: qHTS assay to identify small molecule antagonists of the glucocorticoid receptor (GR) signaling pathway (AID 720692; active means well fitted inhibition curve with a large enough effect in the signal ratio in the repeat runs, not every such curve was filed as active; the % refers to the signal ratio; further: potency means the concentration at half of the fitted maximal effect)
Method in brief: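 Tox21 10K library screened in concentration-response for blockade of dexamethasone (5 nM final)-induced GRE-bla reporter activity in HeLa cells; 18 h treatment, fluorescence read.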

[18] = qHTS assay to test for compound auto fluorescence at 590 nm (red) in HepG2 cells (AID 720674)
Method in brief: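 1 hr compound incubation on HepG2 cells, 37 C, 5% CO2; plate read ex 540 nm / em 590 nm; intensities reported as Rose Bengal sodium equivalents.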

[19] = qHTS assay to test for compound auto fluorescence at 535 nm (green) in HEK293 cells (AID 720680)

Sequence of Glucocorticoid receptor (Homo sapiens) (P04150 whole entry, looked up): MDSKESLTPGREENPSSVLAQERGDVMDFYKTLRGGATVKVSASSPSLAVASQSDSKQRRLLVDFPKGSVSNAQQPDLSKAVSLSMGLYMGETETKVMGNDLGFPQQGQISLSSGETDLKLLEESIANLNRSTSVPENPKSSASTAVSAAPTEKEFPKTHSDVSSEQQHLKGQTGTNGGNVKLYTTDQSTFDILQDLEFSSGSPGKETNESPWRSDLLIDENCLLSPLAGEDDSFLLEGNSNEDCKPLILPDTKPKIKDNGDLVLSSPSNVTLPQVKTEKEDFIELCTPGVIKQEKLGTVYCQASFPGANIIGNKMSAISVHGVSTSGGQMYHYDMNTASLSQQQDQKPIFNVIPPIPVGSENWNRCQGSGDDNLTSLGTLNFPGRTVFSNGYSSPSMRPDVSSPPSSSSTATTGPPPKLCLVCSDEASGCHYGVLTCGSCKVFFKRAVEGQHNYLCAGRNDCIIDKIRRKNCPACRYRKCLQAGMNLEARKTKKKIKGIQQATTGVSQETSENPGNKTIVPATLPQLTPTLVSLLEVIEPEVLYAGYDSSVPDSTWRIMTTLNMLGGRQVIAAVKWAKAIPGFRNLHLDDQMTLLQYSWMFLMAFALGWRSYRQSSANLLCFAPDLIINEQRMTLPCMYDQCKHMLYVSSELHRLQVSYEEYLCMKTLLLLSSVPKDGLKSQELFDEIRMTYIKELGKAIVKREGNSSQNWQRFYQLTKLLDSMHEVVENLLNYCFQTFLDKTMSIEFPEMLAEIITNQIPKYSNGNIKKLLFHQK

## CCCCCCCC/C=C\CCCCCCCCO
[1]
  Potency: inactive
[2]
  Potency: inactive
[3]
  Potency: inactive
[4]
  Potency: inactive
[5]
  Potency: inactive
[6]
  outcome: inactive
[7]
  Potency: inactive
[8]
  outcome: inactive
[9]
  Potency: inactive
[10]
  outcome: inactive
[11]
  outcome: inactive
[12]
  outcome: inactive
[13]
  Potency: inactive
[14]
  outcome: inactive
[15]
  Potency: inactive
[16]
  Potency: inactive
[17]
  Potency: inactive

## O=c1cc(-c2ccccc2)oc2cc(O)cc(O)c12
[1]
  Potency: inactive
[2]
  Potency: inactive
[3]
  Potency: inactive
[4]
  Potency: 30.6 µM (active)
[5]
  Potency: 3.86 µM (active)
[18]
  outcome: inactive
[6]
  outcome: inactive
[8]
  outcome: inactive
[19]
  outcome: inactive
[9]
  Potency: inactive
[10]
  outcome: inactive
[11]
  outcome: inactive
[12]
  outcome: inactive
[13]
  Potency: inactive
[14]
  outcome: inactive
[15]
  Potency: inactive
[16]
  Potency: inactive
[17]
  Potency: 19.5 µM (active)

## CCC(C)(C)OC
[1]
  Potency: inactive
[2]
  Potency: inactive
[3]
  Potency: inactive
[4]
  Potency: inactive
[5]
  Potency: inactive
[6]
  outcome: inactive
[7]
  Potency: inactive
[8]
  outcome: inactive
[19]
  outcome: inactive
[9]
  Potency: inactive
[10]
  outcome: inactive
[11]
  outcome: inactive
[12]
  outcome: inactive
[13]
  Potency: inactive
[14]
  outcome: inactive
[15]
  Potency: inactive
[16]
  Potency: inactive
[17]
  Potency: inactive

## C[C@@]12CCC[C@H]1[C@@H]1CC[C@H]3C[C@@H](O)CC[C@]3(C)[C@H]1CC2
[1]
  Potency: inactive
[2]
  Potency: inactive
[3]
  Potency: inactive
[4]
  Potency: inactive
[5]
  Potency: inactive
[18]
  outcome: inactive
[6]
  outcome: inactive
[8]
  outcome: inactive
[19]
  outcome: inactive
[9]
  Potency: inactive
[10]
  outcome: inactive
[11]
  outcome: inactive
[12]
  outcome: inactive
[13]
  Potency: inactive
[15]
  Potency: inactive
[16]
  Potency: inactive
[17]
  Potency: inactive

## CCC(C)COC(C)=O (stereo not drawn)
[1]
  Potency: inactive
[2]
  Potency: inactive
[3]
  Potency: inactive
[4]
  Potency: inactive
[5]
  Potency: inactive
[18]
  outcome: inactive
[6]
  outcome: inactive
[7]
  Potency: inactive
[8]
  outcome: inactive
[9]
  Potency: inactive
[10]
  outcome: inactive
[11]
  outcome: inactive
[12]
  outcome: inactive
[14]
  outcome: inactive
[15]
  Potency: inactive
[16]
  Potency: inactive
[17]
  Potency: inactive

## N#CCc1ccc(Cl)cc1Cl
[1]
  Potency: inactive
[2]
  Potency: inactive
[3]
  Potency: inactive
[4]
  Potency: inactive
[18]
  outcome: inactive
[6]
  outcome: inactive
[7]
  Potency: inactive
[8]
  outcome: inactive
[19]
  outcome: inactive
[9]
  Potency: inactive
[10]
  outcome: inactive
[11]
  outcome: inactive
[12]
  outcome: inactive
[13]
  Potency: inactive
[14]
  outcome: inactive
[15]
  Potency: inactive

## Nc1nnc(-c2ccc([N+](=O)[O-])o2)o1
[1]
  Potency: inactive
[2]
  Potency: inactive
[3]
  Potency: inactive
[4]
  Potency: inactive
[5]
  Potency: 61.1 µM (active)
[6]
  outcome: inactive
[7]
  Potency: inactive
[8]
  outcome: inactive
[19]
  outcome: inactive
[9]
  Potency: inactive
[10]
  outcome: inactive
[11]
  outcome: inactive
[12]
  outcome: inactive
[13]
  Potency: inactive
[14]
  outcome: inactive
[15]
  Potency: inactive
[16]
  Potency: inactive

## O=C(OCC(O)CO)c1ccccc1Nc1ccnc2cc(Cl)ccc12 (stereo not drawn)
[1]
  Potency: inactive
[2]
  Potency: inactive
[3]
  Potency: inactive
[4]
  Potency: inactive
[18]
  fluorescence, relative to Rose Bengal: 0.0018% [at 18.6 µM] (inactive)
[6]
  fluorescence, % of fluorescein control: 0.0219% [at 18.6 µM] (inactive)
[7]
  fluorescence, % of triamterene: 0.52% [at 18.6 µM] (inactive)
[8]
  fluorescence, % of fluorescent control: -0.0042% [at 18.6 µM] (inactive)
[19]
  fluorescence, % of fluorescein: -0.106% [at 18.6 µM] (inactive)
[9]
  fluorescence, % of fluorescent control: 0.416% [at 18.6 µM] (inactive)
[10]
  activity change: 0.0295% [at 18.6 µM] (inactive)
[11]
  fluorescence, % of fluorescent control: 0.0763% [at 18.6 µM] (inactive)
[12]
  fluorescence, % of Rose Bengal: 0.268% [at 18.6 µM] (inactive)
[13]
  fluorescence, % of fluorescent control: 0.0675% [at 18.6 µM] (inactive)
[14]
  fluorescence, % of fluorescein control: -0.0285% [at 18.6 µM] (inactive)
[15]
  fluorescence, % of fluorescent control: 0.322% [at 18.6 µM] (inactive)

## C=CC(C)(CCC=C(C)C)OC(=O)CC(C)C (stereo not drawn)
[1]
  Potency: inactive
[2]
  Potency: inactive
[3]
  Potency: inactive
[4]
  Potency: inactive
[5]
  Potency: inactive
[18]
  outcome: inactive
[6]
  outcome: inactive
[7]
  Potency: inactive
[9]
  Potency: inactive
[10]
  outcome: inactive
[11]
  outcome: inactive
[12]
  outcome: inactive
[13]
  Potency: inactive
[14]
  outcome: inactive
[15]
  Potency: inactive
[17]
  Potency: inactive

## CCCCCC[C@@H](O)C/C=C\CCCCCCCC(=O)O
[1]
  Potency: inactive
[2]
  Potency: 21.1 µM (active) and inactive
[3]
  Potency: inactive
[4]
  Potency: inactive
[5]
  Potency: inactive
[18]
  outcome: inactive
[6]
  outcome: inactive
[7]
  Potency: inactive
[8]
  outcome: inactive
[19]
  outcome: inactive
[9]
  Potency: inactive
[10]
  outcome: inactive
[11]
  outcome: inactive
[12]
  outcome: inactive
[13]
  Potency: inactive
[14]
  outcome: inactive
[15]
  Potency: inactive
[17]
  Potency: inactive

## COC(=O)CCS
[1]
  Potency: inactive
[2]
  Potency: inactive
[3]
  Potency: inactive
[4]
  Potency: inactive
[5]
  Potency: inactive
[18]
  outcome: inactive
[6]
  outcome: inactive
[7]
  Potency: inactive
[8]
  outcome: inactive
[19]
  outcome: inactive
[9]
  Potency: inactive
[10]
  outcome: inactive
[11]
  outcome: inactive
[12]
  outcome: inactive
[13]
  Potency: inactive
[14]
  outcome: inactive
[15]
  Potency: inactive
[17]
  Potency: inactive

## Nc1cccc2c1CN(C1CCC(=O)NC1=O)C2=O (stereo not drawn)
[1]
  Potency: inactive
[2]
  Potency: inactive
[3]
  Potency: inactive
[4]
  Potency: inactive
[5]
  Potency: inactive
[18]
  outcome: inactive
[6]
  outcome: inactive
[8]
  outcome: inactive
[19]
  outcome: inactive
[10]
  outcome: inactive
[11]
  outcome: inactive
[12]
  outcome: inactive
[13]
  Potency: inactive
[14]
  outcome: inactive
[15]
  Potency: inactive
[16]
  Potency: inactive
[17]
  Potency: inactive

## O=C(OC(=O)c1ccccc1)c1ccccc1
[1]
  Potency: inactive
[2]
  Potency: inactive
[3]
  Potency: inactive
[4]
  Potency: inactive
[5]
  Potency: inactive
[18]
  outcome: inactive
[6]
  outcome: inactive
[7]
  Potency: inactive
[8]
  outcome: inactive
[9]
  Potency: inactive
[10]
  outcome: inactive
[11]
  outcome: inactive
[12]
  outcome: inactive
[13]
  Potency: inactive
[14]
  outcome: inactive
[15]
  Potency: inactive
[16]
  Potency: inactive
[17]
  Potency: inactive

— PubChem BioAssay (Tox21)
